In all, about 210,000 compounds went through this assay and about 730 (0.35%) were called active. Entries that show only a call come without a potency. About 1% were inconclusive and are not listed. Calls follow the shape of the dose curve; as a rule, active = well fitted inhibition curve with a large enough effect; inconclusive = small, poorly fitted or top-dose-only effect; inactive = no such curve, though single readings can be large or run the other way. The full list was thinned out, with actives kept by preference.
Potency is read from the fitted curve at half-maximal effect.

A short description of this assay: qHTS Assay for Identifying the Cell-Membrane Permeable IMPase Inhibitors: Potentiation with Lithium.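 Also: IP1 builds up when IMPase is blocked and the TR-FRET signal falls; nearly all actives have a fitted effect of over 50% in size.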 The conditions noted are these: CHO-M1 cells, IP1 TR-FRET (IP-One), carbachol + lithium; series mostly up to 59.4 µM. In short, it runs like this:
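CHO cells stably expressing M1 receptor (2000/well) were cultured 16–30 h, then exposed to compounds with a small lithium addition for 30 min at 37C. IP1 was measured by TR-FRET competition; AC50 from Hill fits.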
Consider `COc1cc(C2/C(=C(\O)c3ccc4c(c3)CC(C)O4)C(=O)C(=O)N2Cc2ccco2)ccc1O` (stereo not given), for which the Potency result was “inactive”. Regarding `O=C(NCc1ccco1)O[C@@H]1C(=O)c2cc(Br)ccc2O[C@H]1c1ccc2c(c1)OCO2`, the Potency entry was “inactive”. `COc1cccc(C2/C(=C(/O)c3ccncc3)C(=O)C(=O)N2CCCN(C)C)c1` (stereo not given): the Potency entry was “inactive”. In the case of `CCCCC/C=C\C/C=C\CCCCCCCCCC(N)=O`, the Potency entry is “inactive”. As to `COc1cccc(Cn2c(=O)c(-c3cc(F)cc(F)c3)nc3cnc(OC)nc32)c1`, the Potency entry was “inactive”. To `COC1(C2=NCCN2)COc2ccccc2O1` (stereo not given) belongs “inactive”; to `C[C@H]1Cc2c(COc3ccccc3)nc3c(c2CO1)CN(C(=O)Nc1cccc(C#N)c1)CC3`, “inactive”; to `Cc1ccc(S(=O)(=O)N2CC(=O)Nc3ccccc32)cc1C`, “inactive”. With `NC(=O)COc1ccc2c3c(c(=O)oc2c1)CCCCC3`, the Potency entry was “inactive”. `COc1cccc(Cn2c(=O)c(-c3ccccc3)nc3cnc(OC)nc32)c1`: the Potency entry is “inactive”. Take `O=C(O)C[C@@H]1NC(=O)[C@H](Cc2ccccc2)NC1=O`: the Potency result was “inactive”.

Consider `C=CC1=C2C=C(C3CC3)N(C(CO)CO)C=C2C(=O)C(C)(OC(=O)c2ccco2)C1=O` (stereo not given), for which the Potency result is “inactive”.

Regarding `COCCCN1C(=O)C(=O)/C(=C(/O)c2ccc3c(c2)CC(C)O3)C1c1cccnc1` (stereo not given), the Potency is 8.91 µM (active). `Cc1ccccc1-c1ccc(C(=O)O)s1`: the Potency entry was “inactive”. For `COc1ccc(-c2nc3cnc(Oc4ccccc4)nc3n(Cc3cccs3)c2=O)cc1`, the Potency is 8.91 µM (active).

`CCCCC/C=C\CC1OC1CCCCCCCC(=O)O` (stereo not given): the Potency entry is “inactive”. As for `CC[C@H](C)[C@@H](NC(=O)O[C@@H]1C(=O)c2cc(OC)ccc2O[C@H]1c1cccc(OC)c1)C(=O)OC`, the entry is “inactive”. In the case of `CC(Nc1oc(-c2ccccc2)nc1-c1ccccc1)c1ccccc1` (stereo not given), the Potency entry is “inactive”. Consider `CCN(CC)CCN1C(=O)C(=O)/C(=C(/O)c2ccccc2)C1c1ccccc1F` (stereo not given), for which the Potency entry was “inactive”. To `COc1ccc(-c2nc3c(c4c2C[C@H](c2ccccc2)OC4)CN(S(=O)(=O)c2c(C)noc2C)CC3)c(C)c1` belongs “inactive”; to `COc1ccc(CC(=O)Nc2ccc(-c3nnc(-c4ccccc4)o3)cc2)cc1`, 10 µM (active). In the case of `C=C1O[C@@](CO)(n2cnc3c(N)ncnc32)[C@H](O)[C@@H]1O`, the Potency result was “inactive”. `Cc1ccc(C)c(S(=O)(=O)N2CC(=O)Nc3ccccc32)c1`: the Potency result is “inactive”. As for `COC(=O)c1sc2[nH]c(=S)n(N)c(=O)c2c1C`, the figure is 10 µM (active); as for `CC(C)[C@@H]1NC(=O)[C@H](Cc2ccccc2)NC(=O)[C@@H](CC(=O)O)NC(=O)CNC(=O)[C@H](CCCNC(=N)N)NC1=O`, “inactive”.
